From PubChem BioAssay AID1159506 (National Center for Advancing Translational Sciences (NCATS), 2015) come the findings set out here.

Over roughly 59,000 sequences, the read-out has its median near -0.00055; the lowest 2% begin near -2. This excerpt belongs to a sample that is enriched for the lowest values.

This assay in a line: Identification of proteins required for the processing of the EWS-FLI1 nascent transcript.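 Note: robust z of luciferase light less the median z of siRNAs with the same seed.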 Conditions: TC32 Ewing sarcoma NR0B1-luc vs CMV-luc (EWS-FLI1 target promoter against control promoter), 48 h; screened at 20 nM (by protocol). Put shortly:
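Readout: OneGlo luminescence, 48 h post-transfection, TC32-NR0B1-luc vs TC32-CMV-luc in parallel. siRNA 20 nM final, RNAiMax lipid, 600 cells/well; z-score-MAD transformed, then seed-adjusted.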
In turn, UUUUCAUUUACGGAACCCG against SMOC2 registered a seed-corrected z-score of 0.202.
UCCUUUAACGGGAUCUUGU against PI3 registered a seed-corrected z-score of 0.267.
AUCCAGUUCACGUAGGCAG against TPSG1 registered a seed-corrected z-score of -2.87.
To UUAGUUCCAUGCCUUGCUC against ATP6V0A4 belongs -0.497; to AAAGAAGUAGAGGUAGGAC against OR6T1, 0.724.
The same measure for UUCUGGAGUAGCAAGCUAC against POLR2D: -2.24; for UCUUUGACAAUAUCAACAG against UBE3D: -0.267.
To UUUCUUACCAUAGUUGUCC against TCF7L1 belongs 0.0239; to UUCAUUAUCAUCUAGGUGG against ACTR5, -0.49.
UCGUUGUAUAAUUUUGCCC against WDR17 returned a seed-corrected z-score of -1.13.
The same measure for UCUUUGCUAGGUAAAAAGC against PRUNE: 1.32; for UGUGCAUGCACAGAGAAGC against NFE4: -1.58; for AAAUGUACACCAUAUAAGC against ELOVL6: -2.75.
Regarding UGACUUAUGAACAUCAAAG against KLHL31, the seed-corrected z-score is -1.09.
AUCAUUAUCCUUCUCAUCC against IRF6 came in with a seed-corrected z-score of -0.561.
Regarding UACAAGUCAAGCUCUCACA against LOC727799, the seed-corrected z-score was -0.236.
The same measure for UGAUUUAAUCUUGCCGCCC against PHLDB1: 0.669; for AGUUCAUUAAAUAAGGUCC against TMEM33: 0.17.
To UCAGCUCCAACUGAAGGUC against ID1 belongs 0.724; to UUGAUGUACAGAUACCAGG against BTBD18, -2.42.
The same measure for UCUUCGUUGACCACACCAC against KCNIP1: 0.284.
UUUCAAUCCUGUAAGGGUC against CDC23: the seed-corrected z-score was 0.07.
UAUCGAAGAUAAAUCAGCC against SLC7A11: the seed-corrected z-score is 0.269.
UGGGAUUUUAAAACGGCGG against DPP9 returned a seed-corrected z-score of 0.0729.
UACCGGAAAGACAAGAUAG against CRYBG3: the seed-corrected z-score was 0.146.
The same measure for UUAGCUGCAACUGGAAGGU against TEX13B: -3.82.
In turn, UUAAGUCUAGGGCAAAUUC against OGFOD1 had a seed-corrected z-score of 0.0394.
Sequence UAAGGAAGUAGUCUCGUUU against TUBGCP6 returned a seed-corrected z-score of 0.26.
The same measure for UAUGGUGUAAGUUUUCGGG against FARSB: 0.451.
UUCUCGAUCAUCCUGAUCU against BGN had a seed-corrected z-score of -3.
The same measure for UCCUGGUUCACCAAUUUCU against COL9A1: -0.362.
On to AACCUGGUAAGUCUCGAUG against PPP2R2B, for which the seed-corrected z-score is -0.459.
The same measure for UGGUUUGUCAGCGGGAUUC against MINK1: -2.53; for UUGAAUAGGAAGAGUAUCC against OMA1: 1.31; for UUCUGUACGCAGGUGAUUG against COL1A1: 0.0612.
The same measure for UUAACGUCCACCACCAGAG against TYMP: -0.582; for UCUGUGAGGAAUGCUGUCC against RFT1: -2.48; for GACGGCAUCAAUCAGGUCC against PYCR1: 0.0435.
For the sequence UAAUGUCCAAGAUGGUCAC against CELSR1, the seed-corrected z-score is 0.481.
The same measure for UGCGUGAACCUCUUGAACA against TNFAIP2: 0.027; for UCUCUGUACCCAACUCCGC against ZNF212: -0.31.
AACGGUAUUGAUGACAGCC against TMLHE had a seed-corrected z-score of -0.307.
To UGAGAUUUCUAUGUAACAC against SS18L2 belongs 0.356.
To UAACGGAUGGUGUGGUUUC against BCOR belongs -0.0753; to AAGGCUCUGACAACGAUUC against LMNB1, -1.07.
For the sequence AUGGGAGUCACAACAGUGU against OR10A5, the seed-corrected z-score was -9.99.
To UUGCUAUCCAUGUAUAGCC against SLITRK1 belongs 0.475; to AUAGUUAAUUGAAUUUCGG against BMPR2, -0.638; to UCUGGUAGUUCUUCAAGGC against LINC00238, 0.0623.
To AAGGUUUUCCGAGUAACUC against LYZL6 belongs 1.38; to UACACGUACGGGAUAUUUG against HTR3A, -0.067.
To UAGUUGCCUAAUUACACUG against MYO3A belongs -2.22; to UUGUUGUCCAUAAUUGUCC against RNF8, 1.95; to UCCGUUAUAAACAAACAGG against ITGA11, -0.259.
On to UUGAGAUAGGCUGAGACCU against TMPRSS4, for which the seed-corrected z-score came to -0.502.
As for UGACGAAAUAGUAGAAGUG against MOB3A, the seed-corrected z-score was -0.387.
To UGUAUAGUCAUGAUAAUGU against LOC643784 belongs -0.459; to UCAGGAUCUGUGGAUACUG against COPB2, -2.55; to UUAUUAUGUAUGCAUCUGG against LINC00632, -0.334.
To AAGGAUACCAUCAUGUAGC against FZD3 belongs 0.547.
The same measure for AUAGGCUUCGUUAAUGAGC against YJEFN3: 1.04.
For the sequence AUCGAAAUAAGUCAGAUAG against NAA25, the seed-corrected z-score was 0.893.
The same measure for AGUUGUAGAAGAACGAAUC against PSMD2: -3.28; for UACUUUGCGACCAUUUAGG against PABPC3: -1.3.
To UCCUCUGUAACCACACUCG against GPT2 belongs -0.193.
The same measure for UAUAUCCACAGUGCGGAUC against RAB13: 0.253.
Regarding AUACUUGCAGGUGUCAUUG against CD300A, the seed-corrected z-score came to -0.484.
As to ACAUGAUCCAUCCAAAUGC against CD163, the seed-corrected z-score is -0.0516.
The same measure for UACCUUUUAUCCUGGGUUG against LOC285423: -2.09.
To UAUACGUAAUGAAAGUUUC against SNX7 belongs 0.211; to AAUUUAUUCCAAACUUGUC against ME3, -2.03; to AUAUUGUUUAGCUCCACGG against MASP1, 0.285.
In the case of AAUUCGCAAAGAAUGAUGC against CNN1, the seed-corrected z-score is 0.159.
The same measure for UUGUUGUAAAGCACGAUGU against CHRNB4: -0.439.
To UCAGAAAUGACCUUGUUGC against LOC729187 belongs 1.39; to UUGGUAUUAUAACAGAUCC against ELMOD1, -9; to UCAUGGGUCACGUCAGCUG against SLC2A1, -0.895.
The same measure for UGGUAUUCAAAAUAGUCGC against TLK1: -0.673; for UAUGAGUGCUCCACGAUGC against APOL3: 0.115.
In turn, UGAGUUCCAGGUCUUAUGC against DEFB110 showed a seed-corrected z-score of -0.42.
To ACUGCUUACACUCACAUGG against ZNF490 belongs -4.22.
Sequence AGACUUGCGAACAUGAUUC against CGGBP1 showed a seed-corrected z-score of 0.518.
With UGUUAAGUAGAAAAUAACC against CD83, the seed-corrected z-score is 0.552.
To UUCUGGAUUCUUGACCGCU against KRBOX4 belongs 0.0382.
To UCUACUAUCAUUGUCCCUU against TAL1 belongs 0.0482; to AAAUCCACAAUCCAGGGAG against SPATA31E2P, 0.176.
UACACUCCUCUGAAGUUUG against ZNF396 yielded a seed-corrected z-score of -0.508.
The same measure for AUCUUGGUAACAAACUUGG against TRPV4: -3.43.
UACUGAUUGAGUGCCCUGC against FGGY came in with a seed-corrected z-score of -5.78.
To AUCGGUAUAGUUGAUGCAC against SCN10A belongs 0.0881.
To UUUAAGUCAAAUCUUGUCC against WTIP belongs -0.633.
UUCGCAAUGUUGGUUCACC against TEX15 registered a seed-corrected z-score of -0.211.
To UGAGAGUUAAAGGCCUUUC against ABHD14A belongs -2.97; to UUCUUAGCUCCCACGAUCC against ZNF512, 0.51.
The same measure for AAUGAUCCCACAGAUAUCA against IKZF1: 0.796; for UUUCUUCAAGGCAGUUUGC against SRGN: -1.36; for UGGGUCAUGUGCUCUAUCC against HDGFL1: -0.0953.
The same measure for UAUAGCUGAAUGGUCAUUG against KRTAP3-3: -3.04.
For UACUAGAGCAGUGUCUGAG against DNPH1, the seed-corrected z-score was found to be 0.502.
To AUCGCUGUAGCACUUGUGC against PKP3 belongs -0.54; to UUAGGGAUGAACCAAGGCA against ATP6V0E1, 0.122.
To UGACUGUAAACAGAGGCGG against SSR4 belongs -0.396.
To UUCGUUACAGAACUGACCG against YEATS2 belongs -0.228.
In turn, UCCUAUAGCAGAAUAUUCC against PVRL3 registered a seed-corrected z-score of -0.846.
The same measure for UUUGCGACAAAACAGUUUG against DEPTOR: 0.125; for UGAGUUUCUUCUCCGUUCU against C11orf97: -3.81; for UUGUGGUCAAUGCCCUUGG against UBIAD1: -0.444.
Take UACUACACUAUUCUUCAGG against TADA1: the seed-corrected z-score was determined as -0.3.
To ACAUAGGUUGGGUCGAUCC against XYLT2 belongs -1.65; to UCCUCUGCGAAGUUCUUGG against PANX2, -2.24.
The same measure for AAAGUAAAGAUAUGCGUGU against TBX21: 1.07.
To AUCCGAACACCCAUAAGCC against POLK belongs -0.479.
Sequence ACGGUUUUUACAUCGAUUC against PTPRO showed a seed-corrected z-score of 0.657.
To UGGUUGUUCAACGCUGUAG against MEA1 belongs -0.557.
The same measure for UACCAGCUCACUGACAUGG against OR8B4: 0.0124; for UGCCCAUCCACAUUGUCCU against REXO1: -0.116.
The same measure for UGUUUGAUGACAAGGGUUG against POLE2: -2.32; for UAAUGUCUAAGGAAGAUUU against ZBTB8A: 0.693.
The sequence UAGGAUGGAACAUCAAUCU against WASH5P showed a seed-corrected z-score of -2.88.
To AUGUGGACAGCGUAGCUCC against FUT4 belongs -0.421; to UAUCUUGAGAGGUGCCUCC against THRAP3, 1; to UAGAGGAUAAUGUUCUCGG against ABHD17C, -12.1.
The same measure for UUCAGGAUCGCGGUUAUCA against OR4X2: 0.269; for UCUGUUUCCAUUGCGUUCU against FLJ41278: -0.527.
To UGAGUUUCGCGCUCUCUCC against SLC17A7 belongs -2.93; to UUAGCAGCUUGUUAAUUUC against ISY1, -0.616.
UUCAUAACGAGUUGGAGCC against RPL30 yielded a seed-corrected z-score of -2.42.
The same measure for UCUUCGAACUGAAUGAGUG against ME2: 0.165; for UAUCUGAGGAGUUCUGACC against SLC22A2: 0.452; for UGAUCUUAUAGUAAUCAGG against BRD4: -2.52.
The same measure for UUUGGAGCCGAAAGCAUUG against TBX4: -0.381.
The sequence AAAUCAGUGGGAAAGAUCC against DENND3 gave a seed-corrected z-score of 1.04.
The same measure for UCGAUUAAAACCGCGAUCG against PPP2R1B: -0.365.
